About 2,000 (36%) of roughly 5,500 compounds were called active. Roughly 18% stayed inconclusive and do not appear here. No stated cut-off is given here; in the data, active means normalized growth mostly below about 0.91 (no sharp cut-off); inconclusive means no clear call, values can overlap the other calls; inactive means mostly above about 0.92. Some of the results follow.
Assay: chemical genetic growth profiling, strain panel (AID 1159580);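 further: tested at 20 µM; growth read once vehicle control cultures reached saturation at 30 °C; 1 = growth at the plate median or of vehicle wells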
Conditions: S. cerevisiae deletion strains, growth OD

Measured: normalized growth

N[C@H](C(=O)O)[C@H](O)C(=O)O
inactive: locus YAL013W, strain DEP1, stronger effect = lower value 0.972 | locus YAL040C, strain CLN3, stronger effect = lower value 0.965 | locus YCL061C, strain MRC1 (second series), stronger effect = lower value 0.994 | locus YDR150W, strain NUM1, stronger effect = lower value 1 | locus YDR363W, strain ESC2, stronger effect = lower value 0.987 | locus YER002W, strain NOP16, stronger effect = lower value 1 | locus YMR307W, strain GAS1, stronger effect = lower value 0.992 | locus YNL153C, strain GIM3, stronger effect = lower value 0.989 | locus YNL175C, strain NOP13, stronger effect = lower value 1.01 | locus YNL197C, strain WHI3, stronger effect = lower value 0.996 | locus YNL224C, strain SQS1, stronger effect = lower value 0.983 | locus YOR083W, strain WHI5 (second series), stronger effect = lower value 1.06 | locus YPL241C, strain CIN2, stronger effect = lower value 0.992

Reference: PubChem BioAssay AID1159580 (chemical genetic matrix, 2015)
